About 83,000 compounds went through this panel and 20% of them were active in at least one assay; those are over-represented in the sample as a whole.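 Interpretation: 100, growth as untreated; towards 0, rising growth inhibition; 0, no net growth; 0 to -100, cell death. Compounds scoring below 10 were considered active.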 A number with no mark means an inactive call. Calls of active or inactive are those of the source.
Each compound was assayed on KM12 colon (assay: NCI-60 one-dose screen, 48 h (100 = growth as untreated, 0 = no growth, -100 = all killed)). Settings: 10 µM unless noted.
Procedure: Growth inhibition of the KM12 human tumor cell line is measured as a screen for anti-cancer activity. Cells are grown in 96 well plates and exposed to the test compound for 48 hours. Compounds are tested at a single concentration, which is 10^-5 M for most compounds. The reported endpoint is percent growth (GI% or GIPRCNT), where numbers from 0 - 100% represent growth inhibition, and numbers from -100% - 0 represent cell death. For example, a value of 40 represents 60% growth inhibition. A value of 0 means no net growth occurred over the course of the experiment. A value of -40 indicates 40% of cells at the beginning of the experiment died by the end of the experiment. A value of -100 means all cells are dead at the end of the experiment.
NCI-60 Human Tumor Cell Lines Screen was performed using the standard one-dose NCI protocol, which is described in more detail at https://dtp.cancer.gov/discovery_development/nci-60/default.htm.
Compounds with GIPRCNT values below 10 were considered active. Activity score was based on GIPRCNT using the following formula: […]
Score is 0 for GIPRCNT values of 100 or above, 50 for GIPRCNT values of 0, and 100 for GIPRCNT values of -100.
`CC[C@@H]1C(=O)N(C)c2cnc(Nc3ccc(C(=O)NC4CCC(N5CCN(CC6CC6)CC5)CC4)cc3OC)nc2N1C(C)C` (stereo not given in full) was tested, and the growth was 4.24% (active). In the case of `CC#CC(=O)N1CCC[C@H]1c1nc(-c2ccc(C(=O)Nc3ccccn3)cc2)c2c(N)nccn12`, the growth is reported as 91.8%. Compound `COc1cc(NC2CCC(=O)N2c2ccc(Cl)cc2Cl)cc(OC)c1OC` (stereo not given) has a growth of 97.7%. `O=C(CNc1nc(-c2ccc(Cl)cc2)cs1)Nc1ccc(-c2nc3ccccc3s2)cc1` gave a growth of 99%. `CO[C@@H](C)Cn1c(=O)n(C)c2cnc3ccc(-c4cncc(C(C)(C)O)c4)cc3c21` was tested, and the growth was 5.54% (active). Work on `CCc1nc2cc(/C=C/C(=O)NO)ccc2c(=O)n1CCc1ccc(OC)cc1` yielded a growth of 23.7%. `CC1(O)CCC2CC3OC3(C)CCC3OC3(C)C(O)CC1C2(C)C` (stereo not given) showed a growth of 112%. Work on `COC(=O)c1[nH]cnc1/N=N/N(C)CCO` yielded a growth of 106%. `CCCCCCCCCCCC[n+]1ccccc1` was tested, and the growth was -48.1% (active). For `CCN1CCN(c2nc(C)cc(N(CCNc3ccnc4cc(Cl)ccc34)Cc3ccc4c(c3)OCO4)n2)CC1`, the growth was 55.9%. `C[C@@H](Nc1cc(F)cc(F)c1)c1cc(C(=O)N(C)C)cc2c(=O)cc(N3CCOCC3)oc12` showed a growth of 66.5%. `CNC(=O)c1cc(Oc2cccc3nc(Nc4ccc(Cl)c(F)c4)ccc23)ccn1` was tested, and the growth was 84.4%. `Cc1oc2c(C(=O)N/N=C\c3ccc(O)cc3O)c[nH]c2c1C` gave a growth of 28.9%. `O=C1OCC2=C1C(c1cccc(F)c1)c1cc3c(cc1N2CCO)OCCO3` (stereo not given) showed a growth of 14%. For `O=C(COc1cccc(/C=C2\Cc3ccc(Cl)cc3C2=O)c1)Nc1nccs1`, the growth was 77.2%. For `Cc1ccc(-[n+]2c3cc(N)c(C)cc3nc3cc(C)c(Nc4ccccc4)cc32)cc1`, the growth was -92.7% (active). In the case of `CNC(=O)c1ccccc1Nc1nc(Nc2ccc3c(c2OC)CCC[C@H](N2CCN(CCO)CC2)C3)ncc1Cl`, the growth is reported as -27.3% (active). In the case of `CN1CCN(c2ccc(C(=O)Nc3n[nH]c4ccc(Cc5cc(F)cc(F)c5)cc34)c(NC3CCOCC3)c2)CC1`, the growth is reported as -72.5% (active). `Cc1nn(-c2nc3ccccc3[nH]2)c2c1C(c1ccc(O)cc1)CC(=O)N2` (stereo not given) showed a growth of 60.3%. `Fc1ccc(NCc2cn(-c3ccccc3)nc2-c2ccc(OCc3ccccc3)cc2)cc1Cl` gave a growth of 98%. For `Nc1nc(N)c2cc(CNc3ccc(C(=O)NC(CC(=O)O)C(=O)O)cc3)ccc2n1` (stereo not given), the growth was 33.8%. Compound `CCCCCCC1(/C=N/NC(N)=O)NC(=O)NC1=O` (stereo not given) has a growth of 97%. Compound `C=CC(=O)Nc1cccc(Nc2nc(Nc3ccc(N4CCN(C(C)=O)CC4)cc3OC)ncc2C(F)(F)F)c1` has a growth of 15.7%. In the case of `COc1ccc(-c2ccc3c(N4CCOC[C@@H]4C)nc(N4CCOC[C@@H]4C)nc3n2)cc1CO`, the growth is reported as 13.1%. `CCOC(=O)C1=C(C)N=C2Sc3cc(OC(F)(F)F)ccc3N2[C@H]1c1ccccn1` was tested, and the growth was 32.3%. Compound `CC1=CC2c3oc(-c4ccccc4)c(C(=O)c4ccccc4)c3CNC2C=C1` (stereo not given) has a growth of 101%. For `Cc1cc(Nc2cc(N3CCN(C)CC3)nc(Sc3ccc(NC(=O)C4CC4)cc3)n2)n[nH]1`, the growth was 6.38% (active). For `CC(=Nc1ccccc1)C1=C(O)C(Cc2ccccc2)NC1=O` (stereo not given), the growth was -46.3% (active). `CC12O[C@H](C[C@@H](OC(=O)CCC(=O)O)[C@H]1O)n1c3ccccc3c3c4c(c5c6ccccc6n2c5c31)C(=O)NC4=O` was tested, and the growth was 15.4%. `NC[C@@](O)(c1ccc(Cl)cc1)c1ccc(-c2cn[nH]c2)cc1` gave a growth of 16.6%. With `COC(=O)[C@H](C)NC(=O)[C@@H](OC)[C@@H]1Cc2cc3cc(OC4CC(OC5CC(O)C(O)C(C)O5)C(O)C(C)O4)c(C)c(O)c3c(O)c2C(=O)[C@H]1OC1CC(OC2CC(OC3CC(C)(O)C(O)C(C)O3)C(O)C(C)O2)C(O)C(C)O1` (stereo not given in full) the growth was 5.08% (active). With `CCCCCCCC(=O)SCC/C=C/[C@@H]1CC(=O)NCc2cc(ccn2)C2=N[C@@](C)(CS2)C(=O)N[C@@H](C(C)C)C(=O)O1` the growth was -3.5% (active). With `O=C1NC(=O)[C@@H](c2cn3c4c(cccc24)CCC3)[C@@H]1c1c[nH]c2ccccc12` the growth was 4.42% (active). With `CCN1CCN(Cc2ccc(NC(=O)Nc3nc(-c4cc(OC)c(OC)c(OC)c4)cs3)cc2C(F)(F)F)CC1` the growth was -56.8% (active). In the case of `CNC(=O)c1cc(Oc2ccc3nc(NC(=O)Nc4ccc(Cl)c(C(F)(F)F)c4)sc3c2)ccn1`, the growth is reported as 29.8%. `COc1ccc(F)c(F)c1C(=O)c1cnc(NC2CCN(S(C)(=O)=O)CC2)nc1N` was tested, and the growth was 4.84% (active). Compound `C=CCN1C(=O)c2cccc3c(-c4ccc5c(c4)ncn5C4CCCCC4)ccc(c23)C1=O` has a growth of 49.4%. In the case of `Cc1[nH]c(/C=C2\C(=O)Nc3ccc(F)cc32)c(C)c1C(=O)NC[C@H](O)CN1CCOCC1`, the growth is reported as 5.33% (active). `CC[C@H](CO)Nc1nc(NCc2ccccc2)c2ncn(C(C)C)c2n1` was tested, and the growth was 47.6%. `Cc1ccc(NC(=O)c2ccc(CN3CCN(C)CC3)cc2)cc1Nc1nc(-c2cccnc2)cs1` was tested, and the growth was 51.7%.
